From the supplement of paper PMC6555819

Experiments:
Experiment in all cases: PBM binding z-score (relative to random genomic background probes); higher = stronger binding; sequences stand for … in GC…GCGATTGACAGCGTAGAATGAAGG
[1] = test system: FXR:RXRa (NR concentration 270 nM, RXRa partner concentration 90 nM)
Method in brief: (§1)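 Antibodies against each partner of ligand-free nuclear receptor dimers (one per run) detected binding on custom Agilent 4×180K protein-binding microarrays after 1 h incubation. The double-stranded probes had 34-nt variable regions carrying direct-repeat seeds, single-nucleotide variants, half-site ablations and random human genomic background sequences. Binding z-scores, from regression-normalized fluorescence, use the random background probes as reference.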

[2] = test system: LXRa:RXRa (NR concentration 270 nM, RXRa partner concentration 90 nM)
Method in brief: as §1

[3] = test system: LXRa homodimer (NR concentration 270 nM)
Method in brief: as §1

[4] = test system: LXRb:RXRa (NR concentration 270 nM, RXRa partner concentration 90 nM)
Method in brief: as §1

[5] = test system: LXRb homodimer (NR concentration 270 nM)
Method in brief: as §1

[6] = test system: PPARa:RXRa (NR concentration 270 nM, RXRa partner concentration 90 nM)
Method in brief: as §1

[7] = test system: PPARg:RXRa (NR concentration 180 nM, RXRa partner concentration 90 nM)
Method in brief: as §1

[8] = test system: PPARg:RXRa 270nM:90nM, anti-RXR (NR concentration 270 nM, RXRa partner concentration 90 nM)
Method in brief: as §1

[9] = test system: PPARg:RXRa 30nM:10nM, anti-RXR (NR concentration 30 nM, RXRa partner concentration 10 nM)
Method in brief: as §1

[10] = test system: PPARg:RXRa 90nM:30nM, anti-RXR (NR concentration 90 nM, RXRa partner concentration 30 nM)
Method in brief: as §1

[11] = test system: PPARg:RXRa DBDmut IVT, anti-RXR (DBD mutation: RXRa K156A/R161A, NR concentration 270 nM, RXRa partner concentration 90 nM)
Method in brief: as §1

[12] = test system: PPARg:RXRa IVT, anti-PPARg (NR concentration 270 nM, RXRa partner concentration 90 nM)
Method in brief: as §1

[13] = test system: PPARg DBDmut:RXRa IVT, anti-PPARg (DBD mutation: PPARg1 K132A/R137A, NR concentration 270 nM, RXRa partner concentration 90 nM)
Method in brief: as §1

[14] = test system: PPARg DBDmut IVT, anti-PPARg (DBD mutation: PPARg1 K132A/R137A, NR concentration 270 nM)
Method in brief: as §1

[15] = test system: PPARg homodimer (NR concentration 180 nM)
Method in brief: as §1

[16] = test system: PXR:RXRa (NR concentration 270 nM, RXRa partner concentration 90 nM)
Method in brief: as §1

[17] = test system: PXR homodimer (NR concentration 270 nM)
Method in brief: as §1

[18] = test system: RARa:RXR (NR concentration 270 nM, RXRa partner concentration 90 nM)
Method in brief: as §1

[19] = test system: RARa homodimer (NR concentration 270 nM)
Method in brief: as §1

[20] = test system: RARb:RXRa (NR concentration 270 nM, RXRa partner concentration 90 nM)
Method in brief: as §1

Sequence	PBM binding z-score [1]	PBM binding z-score [2]	PBM binding z-score [3]	PBM binding z-score [4]	PBM binding z-score [5]	PBM binding z-score [6]	PBM binding z-score [7]	PBM binding z-score [8]	PBM binding z-score [9]	PBM binding z-score [10]	PBM binding z-score [11]	PBM binding z-score [12]	PBM binding z-score [13]	PBM binding z-score [14]	PBM binding z-score [15]	PBM binding z-score [16]	PBM binding z-score [17]	PBM binding z-score [18]	PBM binding z-score [19]	PBM binding z-score [20]
AGAAAGAGGTTACCAAAGATCAGGGAAACGCTTG	2.31	6.51	-0.18	3.65	0.0945	3.37	2.1	2.36	0.802	1.77	1.97	1.94	0.516	0.104	0.75	1.82	-0.238	2.63	0.245	2.62
CGTCCAAGGTCAATGGTCAGTGAAGAGATGACGG	6.47	4.43	0.613	3.19	0.452	4.93	4.14	4.38	1.83	3.55	3.08	3.44	1.01	-0.0239	2.84	3.33	1.16	3.98	0.654	5.08
ATCTCTAGGTAAGACTCAGATCAGTGAAGAACGC	0.264	0.336	0.262	-0.0617	0.692	-0.153	0.264	0.0019	0.134	0.3	1.51	1.26	-0.0293	0.583	0.669	-0.381	0.314	-0.0698	1.46	-0.146
AATACAGGCTCACTAGGCCAGAGTAGGTACGAAT	-0.561	-0.71	-0.282	-0.839	-0.695	-0.441	0.692	0.176	0.027	-0.114	0.83	1.96	0.786	0.55	-0.108	-0.759	-0.466	-0.759	-0.709	-0.981
CATACAGGGTCAGTTAGGCCAGAGTAGGGACGGC	3.37	2.29	-0.0109	1.79	0.655	3.36	2.24	1.92	0.738	1.41	0.861	2.08	1	0.259	2.09	1.55	0.258	2.17	0.791	3.67
GCTGCTAGGTCAACTGATGGTCAGTTAAAGCTCG	3.99	3.11	0.245	2.35	0.46	3.74	2.8	3.25	0.658	2.06	4.66	4.13	-0.118	-0.331	1.79	1.64	-0.519	2.6	-0.0466	4.15
GATACAGGGTCAGCTAGAGGCCAGAGTTTGGAAA	4.24	2.73	-0.116	2.49	-0.678	4.08	3.23	3.01	0.716	2.22	1.39	2.54	0.152	-1.06	3.41	3.41	0.149	4.26	0.417	4.06
